Drawing on the antibiotic and cytotoxicity screens of Wong et al. (2023), this text covers cytotoxicity call for 37 molecules.

About 3,300 (8.5%) of roughly 39,000 compounds were called active. This is one part of a sample in which actives are shown more often than they occur.

This assay has as its system HepG2. Put plainly: cytotoxicity call (relative viability < 0.9). The conditions noted are these: 10 µM.
On to `COC(=O)C1=C(C)NC(C)=C(C(=O)OCC(C)C)C1c1ccccc1[N+](=O)[O-]` (stereo not drawn), for which the cytotoxicity call is “inactive”.

Consider `C[C@@H]1CCCCO[C@@H](CN(C)CC2CCCCC2)[C@@H](C)CN([C@H](C)CO)C(=O)c2cc(NC(=O)CCCCCC(=O)Nc3ccccc3N)ccc2O1`, for which the cytotoxicity call is “inactive”.

In the case of `C[C@H]1CN([C@@H](C)CO)C(=O)c2cccc(NC(=O)C3CC3)c2O[C@H]1CN(C)C(=O)NC1CCCCC1`, the cytotoxicity call was “inactive”.

On to `CCCC/C=C/[C@H]([C@@H](O)Cc1ccccc1)N(CC#Cc1ccccc1)Cc1ccccc1Br`, for which the cytotoxicity call is “inactive”.

As for `Cc1ccc(S(=O)(=O)N(C)C[C@H]2Oc3ccc(NC(=O)Nc4cccc5ccccc45)cc3CC(=O)N([C@H](C)CO)C[C@H]2C)cc1`, the cytotoxicity call is “inactive”.

As to `Cc1ccc(-c2ccc3c(c2)O[C@@H](CN(C)C(=O)Nc2ccc(C(F)(F)F)cc2)[C@@H](C)CN([C@H](C)CO)S3(=O)=O)cc1`, the cytotoxicity call is “active”.

As for `C[C@@H]1CCCCO[C@H](CN(C)Cc2ccc(Cl)c(Cl)c2)[C@H](C)CN([C@@H](C)CO)C(=O)c2cc(NC(=O)NC3CCCCC3)ccc2O1`, the cytotoxicity call is “inactive”.

On to `C[C@@H]1CCCCO[C@H](CN(C)C(=O)Nc2ccc(C(F)(F)F)cc2)[C@@H](C)CN([C@H](C)CO)C(=O)c2cc(NC(=O)CCCCCC(=O)Nc3ccccc3N)ccc2O1`, for which the cytotoxicity call was “inactive”.

Take `C[C@H]1CN([C@@H](C)CO)C(=O)Cc2cc(NS(=O)(=O)c3ccc(Cl)cc3)ccc2O[C@H]1CN(C)Cc1ccc(C(F)(F)F)cc1`: the cytotoxicity call is “active”.

With `C[C@@H]1CN([C@@H](C)CO)C(=O)c2cc(-c3ccncc3)cnc2O[C@@H]1CN(C)S(=O)(=O)c1ccc(F)cc1`, the cytotoxicity call is “inactive”.

Turning to `Cc1noc(C)c1S(=O)(=O)Nc1ccc2c(c1)CC(=O)N([C@H](C)CO)C[C@@H](C)[C@H](CN(C)Cc1ccc(Oc3ccccc3)cc1)O2`, the cytotoxicity call was “inactive”.

`Cc1ccc(S(=O)(=O)Nc2ccc3c(c2)C(=O)N([C@H](C)CO)C[C@@H](C)[C@@H](CN(C)Cc2ccc(C(F)(F)F)cc2)OCCCC[C@H](C)O3)cc1`: the cytotoxicity call was “active”.

`CCCN(C)C[C@@H]1Oc2cc(C#Cc3ccc(OC)cc3)ccc2S(=O)(=O)N([C@H](C)CO)C[C@@H]1C`: the cytotoxicity call is “inactive”.

For `C[C@H]1CN([C@@H](C)CO)C(=O)c2cccc(NC(=O)C3CC3)c2O[C@H]1CN(C)Cc1ccc(-c2ccccc2)cc1`, the cytotoxicity call is “inactive”.

With `C[C@@H]1CN([C@H](C)CO)C(=O)c2cc(C#Cc3ccccn3)cnc2O[C@H]1CN(C)C(=O)CCN1CCCCC1`, the cytotoxicity call is “inactive”.

Regarding `C[C@@H]1CN([C@@H](C)CO)C(=O)c2cccc(NC(=O)c3cnccn3)c2O[C@H]1CN(C)Cc1ccccc1`, the cytotoxicity call was “inactive”.

For the molecule `CC(C)C(N)C(=O)OCCOCn1cnc2c(=O)[nH]c(N)nc21.Cl` (stereo not drawn), the cytotoxicity call is “inactive”.

Turning to `COc1ccc(S(=O)(=O)Nc2ccc3c(c2)C(=O)N([C@H](C)CO)C[C@@H](C)[C@H](CN(C)C(=O)Nc2ccc(C(F)(F)F)cc2)OCCCC[C@@H](C)O3)cc1`, the cytotoxicity call is “inactive”.

Regarding `COc1ccc(NC(=O)Nc2ccc3c(c2)C(=O)N([C@@H](C)CO)C[C@@H](C)[C@@H](CN(C)Cc2ccc(C(=O)O)cc2)OCCCC[C@@H](C)O3)cc1`, the cytotoxicity call is “inactive”.

On to `COc1ccc(-c2cnc3c(c2)C(=O)N([C@@H](C)CO)C[C@H](C)[C@@H](CN(C)C(=O)Cc2ccccn2)O3)cc1`, for which the cytotoxicity call was “inactive”.

`C[C@H]1CCCCO[C@@H](CN(C)Cc2ccc3c(c2)OCO3)[C@@H](C)CN([C@@H](C)CO)C(=O)c2cc(NC(=O)Nc3ccc(C(F)(F)F)cc3)ccc2O1`: the cytotoxicity call was “active”.

As to `C[C@H]1CN([C@@H](C)CO)C(=O)c2cc(NC(=O)CCCN(C)C)ccc2O[C@H]1CN(C)S(=O)(=O)c1ccccc1`, the cytotoxicity call is “inactive”.

`Cc1cc(C)c2c(c1)NC(=O)C[C@H]2c1cccc(Cl)c1Cl`: the cytotoxicity call is “active”.

With `C[C@@H]1CN([C@@H](C)CO)C(=O)c2cc(NC(=O)Nc3ccccc3)ccc2O[C@@H](C)C/C=C/CO[C@H]1CN(C)S(=O)(=O)c1ccc(F)cc1`, the cytotoxicity call was “active”.

Consider `c1ccc2nc(-c3cn[nH]c3)ccc2c1`, for which the cytotoxicity call is “inactive”.

`CC(C)NC(=O)N(C)C[C@H]1OCc2cn(nn2)CCCC(=O)N([C@@H](C)CO)C[C@H]1C`: the cytotoxicity call was “inactive”.

As to `C[C@@H]1CN([C@@H](C)CO)C(=O)Cc2cc(NC(=O)Nc3ccc4c(c3)OCO4)ccc2O[C@@H]1CN(C)Cc1ccc(C(=O)Nc2ccccc2N)cc1`, the cytotoxicity call was “active”.

For the molecule `Cc1cc(C(=O)Nc2cccc3c2O[C@@H](CN(C)Cc2ccc(Oc4ccccc4)cc2)[C@H](C)CN([C@@H](C)CO)C3=O)n(C)n1`, the cytotoxicity call was “inactive”.

In the case of `C[C@@H]1CCCCO[C@@H](CN(C)S(=O)(=O)c2ccccc2)[C@@H](C)CN([C@@H](C)CO)C(=O)c2cc(NC(=O)Nc3ccc(F)cc3)ccc2O1`, the cytotoxicity call is “inactive”.

Take `NC(=O)c1ccc[n+](CC(=O)c2ccccc2)c1`: the cytotoxicity call is “inactive”.

Regarding `COCC(=O)N1CC[C@]2(CC1)CN([C@@H](CO)c1c2c2ccc(cc2n1C)OC)C(=O)Cc1ccccc1`, the cytotoxicity call was “inactive”.

Turning to `Cc1noc(C)c1NC(=O)Nc1ccc2c(c1)C(=O)N([C@H](C)CO)C[C@H](C)[C@@H](CN(C)C(=O)Nc1ccccc1)OCCCC[C@@H](C)O2`, the cytotoxicity call is “inactive”.

On to `O=S(=O)(NCC[C@H]1CC[C@H](NS(=O)(=O)c2ccccc2Cl)[C@@H](CO)O1)c1ccc(F)cc1`, for which the cytotoxicity call was “active”.

Take `C[C@H]1CCCCO[C@H](CN(C)C(=O)NC2CCCCC2)[C@@H](C)CN([C@@H](C)CO)C(=O)c2cc(NC(=O)c3ccncc3)ccc2O1`: the cytotoxicity call is “inactive”.

Consider `C[C@@H]1CN([C@@H](C)CO)C(=O)c2cc(NC(=O)CCC(F)(F)F)ccc2O[C@H]1CN(C)Cc1ccc(Oc2ccccc2)cc1`, for which the cytotoxicity call was “inactive”.

Regarding `CC(C)NCC(O)c1ccc(NS(C)(=O)=O)cc1.Cl` (stereo not drawn), the cytotoxicity call was “inactive”.

For the molecule `CC1c2cccc(O)c2C(=O)C2=C(O)C3(O)C(=O)C(C(N)=O)=C(O)C(N(C)C)C3C(O)C21.Cl` (stereo not drawn), the cytotoxicity call is “inactive”.
